# Reference: PubChem BioAssay (NCI)
# The panel holds about 83,000 compounds, 20% with a hit somewhere; the sample as a whole holds those more often.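 Plates (96-well) were seeded with cells, treated with compound at one concentration, and incubated for 48 hours before percent growth was determined.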 Activity calls are given as the source filed them. Rule for the calls: active = growth percent below 10; inactive = the rest.
# Tested on: HL-60(TB) leukemia
# Experiment: NCI-60 one-dose screen, 48 h (100 = growth as untreated, 0 = no growth, -100 = all killed)
# Conditions: 10 µM unless noted
row,SMILES,growth
1,COc1ccc2c(c1)C(Sc1ccc(Br)cc1)c1c(nc(N)c(C#N)c1N)O2 (configuration not stated),78% (inactive)
2,Cc1ccc(S(=O)(=O)c2nc(S(=O)(=O)c3ccc(C)cc3)c(N3CCN(C)CC3)s2)cc1,17.8% (inactive)
3,COc1nc(N)ncc1-c1ccc2ncnc(N3CCc4cc(F)c(Cl)cc43)c2c1,47% (inactive)
4,CS(=O)(=O)Nc1cccc(-n2cnc3cc(-c4ccc(O)cc4)ccc32)c1,7.73% (active)
5,Cn1nc(C(F)(F)F)cc1-c1cc(Cl)c(COc2ccc(Cl)cc2)c(-c2ccc(Cl)c(C(F)(F)F)c2)c1O,-22.5% (active)
6,CCN1C(=O)N(CC)C2NNC(Sc3c(C(=O)O)c4ccccc4n(CC(C)C)c3=O)=NC21 (configuration not stated),-53.3% (active)
7,CC(C)c1sc(NC(=O)c2cc(NC(=O)c3cc(NC(=O)c4cscn4)cn3C)cn2C)nc1C(=O)NCCCN(C)C,-22.6% (active)
8,CC(=O)C1=C(C)NC(SCC(=O)Nc2ccc(S(=O)(=O)Nc3cc(C)on3)cc2)=NC1c1ccccc1 (configuration not stated),100% (inactive)
9,CN1C(=O)N(C)C2SC(N/N=C/C=C/c3ccccc3)=NC21 (configuration not stated),30.4% (inactive)
10,C#CCOc1ccc(/C=N/Nc2nc(-c3ccc(F)cc3)cs2)cc1OC,25.2% (inactive)
11,COc1c(F)ccc(C(=O)Nc2ccc3nc(NC(=O)C4CCCN(S(=O)(=O)c5cccc(Br)c5)C4)sc3c2)c1F (configuration not stated),80.6% (inactive)
12,COc1ccc(N=Nc2c(N)nn3c(-c4cc5cc(Br)ccc5oc4=O)ccnc23)cc1,102% (inactive)
13,CSc1ccccc1NC(=O)c1ccc2nn(/C(C#N)=C/c3ccccn3)nc2c1,-12.8% (active)
14,CC(C)(C)C(=O)C1CC(C#N)=C2C=Cc3c(ccc4ccccc34)N21 (configuration not stated),108% (inactive)
15,O=C(NO)c1ccc(CN2CCN(c3nc(-c4ccccc4)c4ccccc4n3)CC2)cc1,7.7% (active)
16,COc1ccc(C2=NN(C(=O)[C@H]3[C@@H](c4ccco4)c4sc(=O)[nH]c4S[C@@H]3C)C(c3ccc4ccccc4c3)C2)cc1 (some centres not stated),2.93% (active)
17,Cc1noc2c(Cc3ccccc3)nn(CC(=O)N/N=C/c3ccc(Br)cc3)c(=O)c12,100% (inactive)
18,Cc1[nH]nc2ccc3nc(-c4cn[nH]c4C(F)(F)F)c4c(c3c12)CCCC4,-0.0725% (active)
19,Cn1cc(-c2cc3nc(-c4cn(C)c5ncccc45)cc(N)n3n2)c2cc(Cl)ccc21,-66.6% (active)
20,CCCCCCCCOc1cccc(S(=O)(=O)Nc2ccc(C)cc2C(=O)O)c1,101% (inactive)
21,CCOC(=O)C(Cc1ccccc1)N1C(=O)/C(=C/N2N=C(c3ccc(OC)cc3)CC2c2ccc3ccccc3c2)SC1=S (configuration not stated),-18.4% (active)
22,Cc1ccc(-c2nc(C#N)c(S(=O)(=O)N3CCN(S(=O)(=O)c4ccc(Cl)cc4)CC3)o2)cc1,79.9% (inactive)
23,O=C1Nc2cc(-c3ccc(NS(=O)(=O)c4ccc(F)c(Cl)c4)cc3)ccc2/C1=C/c1ccc[nH]1,46.9% (inactive)
24,Cc1ccc(-c2nc(Nc3ccccc3S(N)(=O)=O)c3ccccc3n2)cc1,81.1% (inactive)
25,Nc1nc2cc(-c3ccc4ncnc(NCc5ccccc5)c4c3)ccc2o1,-43.8% (active)
26,Cc1ccc(O)cc1Nc1nc(SCCN2CCOCC2)nc2c1cnn2CC(Cl)c1ccc(Br)cc1 (configuration not stated),-49.7% (active)
27,CN1CCc2c(sc3ncnc(N/N=C/c4ccc5ccccc5c4)c23)C1,-14.6% (active)
